G9a inh = blocks human histone lysine methyltransferase G9a. G9a H3K9 monomethylation, AlphaScreen, 2 h. Potency, µM (titrated, usually from 102 µM), for inactives: top-dose activity, negative = inhibition, most hits filed as inhibitors. 8.8% of 350,000 active; further: on the % scale 0 is the no-effect control and ±100 the full control effect; nearly all actives have a fitted effect of over 75% in size
Target sequence (Q96KQ7 913-1193 limits assumed): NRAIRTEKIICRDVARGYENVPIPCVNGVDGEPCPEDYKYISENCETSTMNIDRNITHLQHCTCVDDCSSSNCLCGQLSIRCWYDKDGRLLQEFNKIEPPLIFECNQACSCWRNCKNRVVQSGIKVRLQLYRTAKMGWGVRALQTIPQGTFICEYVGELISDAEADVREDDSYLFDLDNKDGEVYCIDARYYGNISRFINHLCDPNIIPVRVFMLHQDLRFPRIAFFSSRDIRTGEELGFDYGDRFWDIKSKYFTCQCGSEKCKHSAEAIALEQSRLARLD
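Signal arises when biotinylated H3K9 peptide, once monomethylated, bridges streptavidin donor and antibody-captured acceptor beads. Enzyme at 20 nM was preincubated 15 min with test compounds; peptide 500 nM and SAM 20 uM then reacted for 2 h.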
HP1b binding inh = inhibitors of HP1-beta chromodomain binding to methylated histone tails | Potency, µM (top dose mostly 114 µM), for the others: top-dose activity change, negative = inhibition, most hits filed as inhibitors | 0.56% of 390,000 active | AlphaScreen HP1-beta / biotin-H3K9me3 peptide binding; further: nearly all actives have a fitted effect of over 70% in size
Target sequence (P83916 whole entry, looked up): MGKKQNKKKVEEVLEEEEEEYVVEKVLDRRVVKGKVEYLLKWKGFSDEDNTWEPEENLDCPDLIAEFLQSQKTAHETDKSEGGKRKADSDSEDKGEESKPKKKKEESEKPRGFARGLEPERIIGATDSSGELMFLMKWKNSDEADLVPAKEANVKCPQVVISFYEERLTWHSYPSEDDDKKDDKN
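HP1-beta protein (50 nM final) preincubated 30 min at room temperature with biotinylated H3(1-18)K9me3 peptide (50 nM) in PBS pH 7.4, 0.01% Tween-20, then compound added for 30 min. AlphaScreen streptavidin donor/nickel chelate acceptor beads (10 ug/mL final), 30 min dark, luminescence read.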
JMJD2A Tudor inh = JMJD2A Tudor domain (human) inhibition. AID 504339. 4.4% of 390,000 active. O75164. Potency, µM (doses to about 114 µM), without a hit: at the highest dose activity change, negative = inhibition, actives largely listed as inhibitors. AlphaScreen JMJD2A-Tudor / H3K4me3 peptide binding; further: on the % scale 0 is the no-effect control and ±100 the full control effect; nearly all actives have a fitted effect of over 50% in size
GLS inh = inhibitors of human glutaminase (GLS); O94925; GLS enzymatic activity, qHTS titration; Potency, µM (top dose mostly 45.5 µM), without a hit: at the highest dose activity change, negative = inhibition, actives largely listed as inhibitors; 0.21% of 410,000 active; further: on the % scale 0 is the no-effect control and ±100 the full control effect
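Assay buffer: 45 mM KH2PO4 pH 8.2, 0.02% Tween-20. hKGA acts on L-glutamine (1 mM solution added); product glutamate is reported by an oxidase/peroxidase Amplex Red coupling, with fluorescence taken at baseline and 30 min.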
BAZ2B block = BAZ2B (human) inhibition; AlphaScreen BAZ2B-H3K14Ac peptide displacement; Potency, µM (highest dose often 114 µM), for the others: top-dose activity change, negative = inhibition, hits mostly inhibitors; 4.4% of 360,000 active; further: on the % scale 0 is the no-effect control and ±100 the full control effect; nearly all actives have a fitted effect of over 60% in size
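BAZ2B (50 nM) with biotin-H3(5-23)K14Ac peptide (50 nM) in PBS pH 7.4, 0.01% Tween-20, preformed 30 min, then compound 30 min at room temperature; top concentration 110uM. AlphaScreen streptavidin donor/nickel chelate acceptor beads (10 ug/mL final), 20 min dark, signal read.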
* = called active by the depositor; ? = inconclusive; / = no result given; [ ] = dose if it differs, or a comment. This is a sample that favours compounds with a hit; in the whole collection about 10% have one here. The call rests on the fitted dose curve; in most records, active means well fitted curve in the direction sought with a large enough effect; inconclusive means small, poorly fitted or top-dose-only effect, or another doubt; inactive means no such curve, though single readings can be large; an effect the other way counts as inactive or inconclusive. Potency means the concentration at half of the fitted maximal effect.

SMILES | G9a inh | HP1b binding inh | JMJD2A Tudor inh | GLS inh | BAZ2B block
CCOc1ccccc1NC(=O)c1cc2cc3cc(C)ccc3nc2s1 | 9%[59 µM] | 8%[57 µM] | -15% | -6% | 2%
Cc1ccc(CNc2ccc3c(c2)OCO3)c(C)c1 | 13µM* | / | / | / | 45µM*
CCOc1ccc(C2CC(=O)Nc3cc4c(cc32)OCO4)cc1OC (stereo unspecified) | ? | 16% | -27% | 2% | ?
COC(=O)C1=C(C(=O)OC)[C@@H]2N(Cc3ccccc3)c3ccccc3[C@@]23C[C@@H](CO)N(C(=O)NC2CCCC2)C3=N1 | -11%[12.7 µM] | 13% | -25% | 4% | ?
Cc1oc(C(=O)O)cc1COc1cccc2cccnc12 | 79µM* | 14% | 79µM* | ? | 40µM*
Brc1ccc2nc(-c3ccccc3)c(Nc3ccc4c(c3)OCO4)n2c1 | -7%[59 µM] | 38% | 3% | -9% | 3%
COc1ccc(N2CCN(S(=O)(=O)c3cccc4nsnc34)CC2)cc1 | -11%[12.7 µM] | -37% | 56µM* | 36% | ?
Cc1ccc(C(=O)CN(Cc2ccccc2)C2=NCCS2)cc1 | ? | 42% | -5% | 9% | -3%
CC(C)OCc1cc(CN2CCN(c3cccc(C(F)(F)F)c3)CC2)c(O)c2ncccc12 | 2%[59 µM] | 45% | ? | 6% | 25µM*
CC(NCc1cccc(S(=O)(=O)N(C)C)c1)c1ccc(F)cc1 (stereo unspecified) | / | -32% | 22µM* | 7% | 50µM*
CC(C)[C@@H]1NC(=O)c2cc([N+](=O)[O-])cc(F)c2NCCC[C@@H](C(N)=O)NC(=O)[C@H](CO)NC1=O | 40µM* | / | / | / | ?
O=c1[nH]nc(SCc2ccccc2)c(=O)[nH]1 | ? | 26% | -9% | -1% | -6%
COCCNC(=S)Nc1ccc(N2CCCCC2)cc1 | 8.9µM* | ? | ? | 18% | 50µM*
Cc1ccc(-c2nc(CCN3C(=O)c4ccccc4C3=O)cs2)cc1 | 37% | 97% | 18% | 5% | 30%
O=C(CNc1ccc(F)cc1)N/N=C/c1c(O)ccc2ccccc12 | -4% | 25% | -16% | 9% | -11%
COc1cccc(CNC(=O)C(=O)NCCc2ccc(OC)c(OC)c2)c1 | -8%[59 µM] | 20% | -3% | -2% | 7%
Cc1cccc(-n2c(=O)c3ccccc3n(Cc3ccc(F)cc3)c2=O)c1 | 11%[59 µM] | 16% | 8% | 1% | -3%
CC(=O)c1sc(-c2ccccc2)cc1NS(=O)(=O)c1ccc(C)cc1 | 5% | 17% | 12% | 17% | -17%
COc1ccc(-c2c(C(=O)O)nc3ccccc3c2C(=O)O)cc1 | ? | 2% | 25µM* | 2% | -28%
Cc1ccc(NC(=O)C2CCCN2S(=O)(=O)c2cccc3cccnc23)cc1 (stereo unspecified) | 1%[59 µM] | 12% | -19% | -1% | -1%
CCC(=O)N[C@@H]1CC(C(C)(C)NC(=O)CC)CC=C1C (stereo partly specified) | -41% | -12% | 50µM* | 10% | -2%
CCOc1ccc(C2C(C(=O)c3ccc(C)o3)=C(O)C(=O)N2c2cc(C)on2)cc1OC (stereo unspecified) | 50µM* | 11% | -34% | 9% | -26%[57.1 µM]
Nc1nc2ccccc2n1/N=C/c1cccnc1 | / | 30% | -4% | 8% | /
CCn1c(=O)n(-c2ccc(F)c(Cl)c2)c(=O)c2sc3ccccc3c21 | 6%[59 µM] | 29% | -5% | 12% | -11%
Cc1cc(Cl)ccc1OCc1n[nH]c(=S)n1C1CCCCC1 | ? | -10% | -34%[57.1 µM] | ? | ?
SMILES | G9a inh | HP1b binding inh | JMJD2A Tudor inh | GLS inh | BAZ2B block
O=C(CSCc1ccccc1Br)Nc1ccccc1 | / | 51% | 17% | -4% | 11%
Cn1c(N)c(C(=O)COC(=O)c2cncc(Br)c2)c(=O)n(C)c1=O | 50µM* | 28% | -24% | 20% | -24%
CCCNC(=O)Nc1cc(OCC)c(N2CCOCC2)cc1OCC | 4%[12.7 µM] | 16% | -21% | 24% | 8%
N#Cc1cccnc1N1CCN(C(=O)c2cccc3c2C(=O)c2ccc(-c4ccc(Cl)c(C(F)(F)F)c4)cc2S3(=O)=O)CC1 | / | 19% | -24% | -2% | /
CCOc1ccc2nc(SC3CC(=O)N(c4cccc(OC)c4)C3=O)sc2c1 (stereo unspecified) | 10µM* | 39% | -28% | 1% | 3%
COc1ccccc1NCC(=O)N/N=C/C=C/c1ccccc1 | 28µM* | -11% | ? | 8% | ?
COc1cccc(C2c3c(ncn(-c4ccccc4Br)c3=N)Oc3ccc4ccccc4c32)c1 (stereo unspecified) | / | / | 50µM* | / | /
COC(=O)c1ccc(CN2CCc3ccc(NC(=O)c4ccncc4)cc3C2)cc1 | 50µM* | 23% | -29% | -3% | -38%
CC1CCN(S(=O)(=O)c2cc(F)ccc2CN2C(=O)c3cccnc3C2=O)CC1 | -2% | 56% | -2% | -6% | 56µM*
CCN(CCNC(=O)c1ccc(C#N)cc1)c1cccc(C)c1 | 13µM* | -13% | -31% | -20% | -24%
Cc1n[nH]c(C)c1CCC(=O)N/N=C/c1c(C)[nH]c2ccccc12 | 6% | 27% | -17% | 17% | ?
CC(Oc1ccccc1)C(=O)Nc1nc(-c2ccccn2)cs1 (stereo unspecified) | 50µM* | 16% | 20µM* | 9% | 40µM*
O=C(Nc1nc(-c2cccs2)cs1)c1ccc(S(=O)(=O)N2CCCCC2)cc1 | ? | 26% | -17% | -8% | -5%
NCCCCCCNS(=O)(=O)c1cccc2c(Cl)cccc12 | 46%[12.7 µM] | 4% | -27% | 0% | /
C=CCN1C(c2cccc(C(F)(F)F)c2)=CS/C1=C(/C#N)c1nnc(N2CCOCC2)n1-c1ccccc1 | 79µM* | 0% | 50µM* | 1% | 50µM*
